Assay outcomes from PubChem BioAssay.
HP1b chromo inh – inhibitors of HP1-beta chromodomain binding to methylated histone tails | Potency, µM (doses to about 114 µM), for inactives: top-dose activity change, negative = inhibition, hits mostly inhibitors | AlphaScreen HP1-beta / biotin-H3K9me3 peptide binding | 390,000 tested, 0.56% active | P83916 | AID 540317; note: potency is the fitted concentration of half-maximal effect; nearly all actives have a fitted effect of over 70% in size
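Compound inhibition of the preformed complex between 50 nM HP1-beta and 50 nM biotinylated H3K9me3 peptide was read by AlphaScreen. Buffer was PBS pH 7.4 with 0.01% Tween-20. Incubations ran 30 min at room temperature, with 10 ug/mL donor/acceptor beads.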
JMJD2A Tudor inh – blocks the human JMJD2A Tudor domain | O75164 | AlphaScreen JMJD2A-Tudor / H3K4me3 peptide binding | Potency, µM (series often up to 114 µM), without a hit: top-dose activity change, negative = inhibition, usual class: inhibitors | 390,000 tested, 4.4% active; note: potency is the fitted concentration of half-maximal effect; % is set by controls: 0 for no effect and ±100 for the full control effect; nearly all actives have a fitted effect of over 50% in size
Six1-Eya2 inh – blocks human Six1 binding to Eya2 | Q15475+O00167 | activity change, % (concentration not given with the values) | AlphaScreen GST-Six1/His-Eya2 binding, biochemical; stronger effect = lower value | 360,000 tested, 0.56% active; in the data active = activity change below about -65%; inconclusive = mostly about -30% to -63%; note: % is set by controls: 0 for no effect and ±100 for the full control effect
Target sequence (O00167 whole entry, looked up): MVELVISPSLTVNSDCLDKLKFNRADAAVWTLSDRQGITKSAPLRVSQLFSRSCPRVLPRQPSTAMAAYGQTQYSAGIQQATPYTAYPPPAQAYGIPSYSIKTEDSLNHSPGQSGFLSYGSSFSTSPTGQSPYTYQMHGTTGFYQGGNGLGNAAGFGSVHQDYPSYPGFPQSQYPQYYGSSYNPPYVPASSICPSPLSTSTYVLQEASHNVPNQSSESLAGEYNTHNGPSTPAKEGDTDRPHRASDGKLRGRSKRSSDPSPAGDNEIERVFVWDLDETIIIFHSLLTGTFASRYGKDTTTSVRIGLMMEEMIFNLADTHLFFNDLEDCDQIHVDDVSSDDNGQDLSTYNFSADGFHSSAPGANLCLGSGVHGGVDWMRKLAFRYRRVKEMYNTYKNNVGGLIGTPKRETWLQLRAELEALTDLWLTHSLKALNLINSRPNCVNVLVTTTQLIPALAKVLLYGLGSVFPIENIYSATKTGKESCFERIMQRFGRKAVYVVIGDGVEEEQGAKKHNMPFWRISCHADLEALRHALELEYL
Target sequence (Q15475 whole entry, looked up): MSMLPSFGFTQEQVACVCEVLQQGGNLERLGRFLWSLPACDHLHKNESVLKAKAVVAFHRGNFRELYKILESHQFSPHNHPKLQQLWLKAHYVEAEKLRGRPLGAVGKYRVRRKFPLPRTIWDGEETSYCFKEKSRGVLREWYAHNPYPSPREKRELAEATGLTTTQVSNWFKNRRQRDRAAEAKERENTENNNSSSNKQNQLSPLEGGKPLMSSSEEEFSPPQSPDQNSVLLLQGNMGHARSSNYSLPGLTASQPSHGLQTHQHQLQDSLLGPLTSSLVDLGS
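Homogeneous AlphaScreen proximity assay pairing GST-Six1 with His-tagged Eya2 (added as 5X mix: 250 nM and 500 nM) in 50 mM Tris pH 8.0, 300 mM NaCl, 1 mM TCEP. Glutathione donor and nickel acceptor beads; 1 h, 37 °C, dark.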
CtBP-E1A blk – blocks the CtBP interaction with E1A; AlphaScreen GST-E1A/His-CtBP binding, 1536-well; stronger effect = lower value; activity change, % (no concentration beside the values); 340,000 tested, 0.49% active; AID 651724; in the data active = activity change below about -65%; inconclusive = mostly about -30% to -63%; note: % is set by controls: 0 for no effect and ±100 for the full control effect
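GST-E1A and His-tagged CtBP (125 nM each as 5X stock) were preincubated with pin-transferred compound for 2 h at 37 °C in the dark, then glutathione donor and nickel acceptor beads were added for 1 h before AlphaScreen reading.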
BAZ2B block – inhibitors of human BAZ2B bromodomain; 360,000 tested, 4.4% active; AID 504333; Potency, µM (top dose mostly 114 µM), for the others: top-dose activity change, negative = inhibition, usual class: inhibitors; AlphaScreen BAZ2B-H3K14Ac peptide displacement; note: potency is the fitted concentration of half-maximal effect; % is set by controls: 0 for no effect and ±100 for the full control effect; nearly all actives have a fitted effect of over 60% in size
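AlphaScreen displacement of biotin-H3(5-23)K14Ac peptide (50 nM final) from BAZ2B (50 nM final) in PBS pH 7.4, 0.01% Tween-20; complex preformed 30 min RT, then compounds (top 110 uM) 30 min RT, beads 20 min dark.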
G9a block – blocks human histone lysine methyltransferase G9a | Q96KQ7 | G9a H3K9 monomethylation, AlphaScreen, 2 h | Potency, µM (doses to about 102 µM), inactives show at the highest dose activity, negative = inhibition, usual class: inhibitors | 350,000 tested, 8.8% active | AID 504332; note: potency is the fitted concentration of half-maximal effect; % is set by controls: 0 for no effect and ±100 for the full control effect; nearly all actives have a fitted effect of over 75% in size
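Using a bead-based AlphaScreen, monomethylated H3K9 product from 2 h room-temperature reactions (G9a 20 nM, peptide 500 nM, SAM 20 uM) was detected with 0.5 ug/mL rabbit anti-H3K9me1 antibody.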
The depositor's hits bear a star; ? = inconclusive; . = not tested or not shown; [ ] = another dose, or the depositor's remark. Shown are actives, neighbours in structure and some others; about 10% of the full set was active somewhere. Unless noted, calls come from the whole dose curve; as a rule, active = well fitted inhibition curve with a large enough effect; inconclusive = small, poorly fitted or top-dose-only effect; inactive = no such curve, though single readings can be large or run the other way.

SMILES | HP1b chromo inh | JMJD2A Tudor inh | Six1-Eya2 inh | CtBP-E1A blk | BAZ2B block | G9a block
CCc1nc(C)cn1S(=O)(=O)c1cc(C)c(OC)cc1C | 39% | -3% | -3 | 6 | -3% | 50µM*
O=C(Nc1ccc(C(F)(F)F)cc1)c1ccc2ncsc2c1 | 28% | -1% | 5 | -10 | 2% | ?
CC1=C(C(N)=O)C(c2ccc(C)cc2)n2nc(SCc3ccccc3F)nc2N1 (configuration not stated) | 25% | -5% | . | . | -4% | -11%[59 µM]
COc1ccc(C2c3sc(=O)[nH]c3SC3C4CCC(C4)C23)cc1 (configuration not stated) | -7% | -30% | 0 | -2 | ? | ?
CN(C)CCN(Cc1ccccc1)S(=O)(=O)c1ccc2[nH]c(=O)ccc2c1 | 24%[57 µM] | 2% | . | . | 1% | 1%[59 µM]
Cc1ccc(CN(C(=O)c2ccco2)C(C(=O)NC2CCCC2)c2cccnc2)cc1 (configuration not stated) | 7% | -10% | 1 | -2 | -16% | 4%
COc1ccc(NC(=O)C2CCCN(c3nnc(C)c4c(C)n(-c5ccccc5)nc34)C2)cc1Cl (configuration not stated) | 15% | -14% | . | . | -30% | ?
COc1cc(OC)cc(C(=O)Nc2nc(CC(=O)NC(C)c3ccccc3)cs2)c1 (configuration not stated) | 0% | -32% | -8 | 1 | 50µM* | ?
Cc1[nH]n(-c2ccccc2)c(=O)c1C(C[N+](=O)[O-])c1ccc(F)cc1 (configuration not stated) | 8% | -32% | 1 | -8 | ? | 45µM*
O=C(Nc1ccc(Cl)cc1)Nc1ccc2c(c1)N1CCN=C1S2 | 21% | -12%[57.1 µM] | -8 | -10 | -5% | 32µM*
Cc1cccc(-n2c(=O)c3ccccc3n3c(=S)[nH]nc23)c1C | -16% | 25µM* | 2 | -2 | -15% | 1.1µM*
N=C(N)SCc1ncccc1O | -2% | ? | 9 | -11 | ? | 18µM*
Clc1ccc(OCCNCCc2ccccc2)cc1 | 47% | 1% | 10 | . | -5% | ?
O=C(NC(=S)N1CCCCC1c1cccnc1)c1ccc(Br)cc1 (configuration not stated) | 35% | 0% | 12 | . | -4%[57.1 µM] | 22µM*
O=C(COC(=O)/C=C/c1cccc(F)c1)Nc1cccc(S(=O)(=O)NC2=NCCCCC2)c1 | 13%[57 µM] | -13% | -17 | ? | . | .
COc1ccc(CC(=O)N2CCN(C(=O)Cc3ccc(OC)cc3)CC2)cc1 | -14% | ? | -1 | -1 | 9% | 27%[59 µM]
CCOC(=O)CN1C(=O)C2Cc3ccccc3CN2C1=S (configuration not stated) | ? | -12% | -2 | 6 | -20% | 20µM*
CC(Oc1cccc(Cl)c1)C(=O)N(C)CC(=O)Nc1ccc(N2CCOCC2)cc1 (configuration not stated) | 6% | -10% | -1 | 0 | -2% | 40µM*
S=c1nc(Cc2ccc(Cl)cc2)[nH]c2ccccc12 | 39% | -17% | -6 | -2 | -1% | 7%
O=C(CSC(=S)N1CCOCC1)c1cc2ccccc2oc1=O | -3% | -30% | -2 | -6 | -24% | 71µM*
C(=C\c1ccccc1)/C=N/N1CCN(Cc2ccccc2)CC1 | ? | 50µM* | ? | ? | 35µM* | 45µM*
CN(NC(=O)Nc1ccccc1)c1cnn(C)c(=O)c1Cl | 15% | 2% | -15 | . | 4% | -7%
S=c1[nH]nc(-c2ccc(Cl)cc2Cl)n1-c1ccc2c(c1)OCCO2 | ? | 79µM* | -6 | -1 | -29% | 2.5µM*
S=C1Nc2ccccc2CS1 | . | . | 10 | -6 | . | .
COc1cc(C2CC(=O)Nc3ccc4ccccc4c32)ccc1OC(=O)C(C)C (configuration not stated) | -6% | ? | . | . | ? | ?
CC(=O)C[C@H]1SC[C@@H](C(C)C)N1S(=O)(=O)c1ccc(C)cc1 | . | . | 13 | -1 | . | .
CCOC(=O)Cc1csc(NC(=O)CSc2cc(Cl)ccc2Cl)n1 | 27% | 1% | 11 | -13 | ? | 22µM*
